From the supplement of paper PMC12669032
Several values for one entry are separate records, joined by “and”; a condition that tells them apart may be missing. Equal entries are not always repeated.

Assays:
Experiment in all cases: growth AUC relative to DMSO control (median of replicates) (fraction); higher = more growth (less inhibition), active = hit call of the paper
Conditions in all cases: 20 µM; 24 h;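 active = AUC reduced over 20% with Padj below 0.05 in at least 2 of 3 replicates; inactive = otherwise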
[1] = test system: Akkermansia muciniphila
How it was run: (§1)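 Area under the growth curve was normalised to the plate median of solvent-only wells, or to row and column medians on the industrial chemical plate. Growth curves came from anaerobic gut bacterial monocultures in mGAM at 37 °C, seeded at OD600 0.05 with 20 µM compound (1% DMSO), and read at OD600 hourly for 24 h with the minimum OD set to 0. The value is the median of three biological replicates grown on separate days.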

[2] = test system: Bacteroides caccae
How it was run: as §1

[3] = test system: Bacteroides clarus
How it was run: as §1

[4] = test system: Bacteroides dorei
How it was run: as §1

[5] = test system: Bacteroides stercoris
How it was run: as §1

[6] = test system: Bacteroides thetaiotaomicron
How it was run: as §1

[7] = test system: Bacteroides uniformis
How it was run: as §1

[8] = test system: Bifidobacterium longum subsp. longum
How it was run: as §1

[9] = test system: Clostridium difficile
How it was run: as §1

[10] = test system: Collinsella aerofaciens
How it was run: as §1

Measured: growth AUC

CCN(CC)C(=O)SCc1ccc(Cl)cc1
inactive: [1] 0.879 | [2] 0.98 | [3] 0.954 | [4] 0.978 | [5] 1.12 | [6] 0.91 | [7] 0.973 | [8] 0.948 | [9] 1.02 | [10] 0.948

CC(C)(C)C(O)C(Oc1ccc(-c2ccccc2)cc1)n1cncn1 (mixture of isomers)
inactive: [1] 1.01 | [2] 0.919 | [3] 0.874 | [4] 0.926 | [5] 1.11 | [6] 0.938 | [7] 0.899 | [8] 0.847 | [9] 0.924 | [10] 0.995

CNC(=O)Oc1ccccc1OC(C)C
inactive: [1] 0.914 | [2] 0.993 | [3] 0.977 | [4] 1.01 | [5] 1.01 | [6] 0.975 | [7] 0.979 | [8] 0.996 | [9] 0.986 | [10] 0.955

COc1cc(OC)nc(NC(=O)NS(=O)(=O)c2cc(NC=O)ccc2C(=O)N(C)C)n1
inactive: [1] 0.976 | [2] 1.01 | [3] 0.979 | [4] 0.984 | [5] 1.06 | [6] 0.971 | [7] 1.03 | [8] 1.03 | [9] 1.01 | [10] 1.05

O=C(Nc1ccc(F)cc1F)c1cccnc1Oc1cccc(C(F)(F)F)c1
inactive: [1] 0.947 | [2] 0.929 | [3] 0.965 | [4] 0.882 | [5] 0.924 | [6] 0.966 | [7] 1.01 | [8] 1 | [9] 0.977 | [10] 0.946

ClC1C(Cl)C(Cl)C(Cl)C(Cl)C1Cl (stereo unspecified)
inactive: [10] 1.02 and 1.01 and 1.03

CCN(CC)c1c([N+](=O)[O-])cc(C(F)(F)F)c(N)c1[N+](=O)[O-]
inactive: [1] 0.987 | [2] 0.94 | [3] 0.977 | [4] 0.956 | [5] 1.09 | [6] 0.88 | [7] 0.972 | [8] 0.913 | [9] 1 | [10] 1

CO/C=C(/C(=O)OC)c1ccccc1Oc1cc(Oc2ccccc2C#N)ncn1
inactive: [1] 1.05 | [2] 1.01 | [3] 0.967 | [4] 0.997 | [5] 0.864 | [6] 0.965 | [7] 0.914 | [8] 0.977 | [9] 0.973 | [10] 0.994

CC1(C)[C@H](C=C(Cl)Cl)[C@H]1C(=O)OCc1c(F)c(F)cc(F)c1F
inactive: [1] 0.957 | [2] 1.02 | [3] 0.992 | [4] 1.07 | [5] 1.03 | [6] 0.993 | [7] 1.04 | [8] 0.954 | [9] 1.08 | [10] 1

CC1CNC(=S)N1 (stereo unspecified)
inactive: [1] 1 | [2] 1.03 | [3] 1.03 | [4] 1.04 | [5] 1.09 | [6] 1 | [7] 1 | [8] 1.01 | [9] 1.06 | [10] 1.04

C=C(C)CN(CC)c1c([N+](=O)[O-])cc(C(F)(F)F)cc1[N+](=O)[O-]
inactive: [1] 0.843 | [2] 1.02 | [3] 0.965 | [4] 1.02 | [5] 0.926 | [6] 0.998 | [7] 0.968 | [8] 0.933 | [9] 1.04 | [10] 1

CN(C(=O)COc1nc2ccccc2s1)c1ccccc1
inactive: [1] 1.06 | [2] 0.925 | [3] 1.03 | [4] 0.956 | [5] 1.26 | [6] 0.96 | [7] 0.934 | [8] 1.12 | [9] 0.982 | [10] 1.01

CCSC(=O)N(CC)C1CCCCC1
inactive: [1] 0.936 | [2] 0.998 | [3] 0.974 | [4] 1.02 | [5] 1.06 | [6] 1.01 | [7] 1.01 | [8] 1.01 | [9] 1.01 | [10] 1.09

CCCOCCN(C(=O)CCl)c1c(CC)cccc1CC
inactive: [1] 1.11 | [2] 0.979 | [3] 0.981 | [4] 0.976 | [5] 0.919 | [6] 0.95 | [7] 0.895 | [8] 1.05 | [9] 0.971 | [10] 0.972

Cc1cc(OC(=O)N(C)C)nn1C(=O)N(C)C
inactive: [1] 0.959 | [2] 1.02 | [3] 0.992 | [4] 0.968 | [5] 1.09 | [6] 1.02 | [7] 0.979 | [8] 0.988 | [9] 1.01 | [10] 1.02

Nc1nc(N)[nH]c(=O)n1
inactive: [1] 1.05 | [2] 1.02 | [3] 0.994 | [4] 1.04 | [5] 1 | [6] 1.01 | [7] 1.01 | [8] 1.02 | [9] 1 | [10] 1.1

O=C1C(Cl)=C(Cl)C(=O)C(Cl)=C1Cl
inactive: [1] 1.08 | [2] 1.09 | [3] 1.01 | [4] 0.978 | [5] 0.877 | [6] 0.986 | [7] 0.976 | [8] 0.969 | [9] 1.03 | [10] 0.992

CO/N=C(/C(=O)OC)c1ccccc1COc1ccccc1C
inactive: [1] 0.899 | [2] 0.979 | [3] 0.957 | [4] 0.964 | [5] 0.993 | [6] 0.907 | [7] 0.955 | [8] 0.874 | [9] 1.02 | [10] 0.991

ClC1=C(Cl)C2(Cl)[C@H]3[C@H]4O[C@H]4[C@H](Cl)[C@H]3C1(Cl)C2(Cl)Cl (single isomer, unassigned; isomer a)
inactive: [1] 1.05 | [2] 0.99 | [3] 0.989 | [4] 1 | [5] 0.778 | [6] 1.02 | [7] 0.991 | [8] 1.07 | [9] 0.998 | [10] 0.949

CN(C)C(=O)Nc1cccc(OC(=O)NC(C)(C)C)c1
inactive: [1] 1.19 | [2] 0.771 | [3] 1.01 | [4] 0.977 | [5] 1.4 | [6] 0.958 | [7] 0.883 | [8] 1.01 | [9] 0.928 | [10] 0.918

COP(=S)(OC)Oc1ccc([N+](=O)[O-])cc1
inactive: [1] 1.18 | [2] 0.898 | [3] 1.03 | [4] 0.888 | [5] 1.04 | [6] 0.975 | [7] 0.96 | [8] 1.03 | [9] 1.02 | [10] 0.955

CCN(CC)C(=O)C(C)Oc1cccc2ccccc12 (stereo unspecified)
inactive: [1] 0.935 | [2] 0.996 | [3] 0.976 | [4] 0.981 | [5] 1.05 | [6] 0.984 | [7] 0.958 | [8] 0.989 | [9] 0.965 | [10] 0.999
